Some test systems named below: NCI-H23 lung; NCI-H226 lung; NCI-H322M lung; HOP-62 NSCLC; NCI-H460 lung; HOP-92 NSCLC; A549/ATCC NSCLC; 786-0 renal; COLO 205 colon.
Assay in all cases: NCI-60 one-dose screen, 48 h (100 = growth as untreated, 0 = no growth, -100 = all killed)
Holding throughout (details): 10 µM unless noted

The structures appear in SMILES notation. Compounds without any hit were thinned out: in the full panel of roughly 83,000, 20% have a hit.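 Plates (96-well) were seeded with cells, treated with compound at one concentration, and incubated for 48 hours before percent growth was determined.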 Values without a mark were called inactive. Calls of active or inactive are those of the source. Rule for the calls: active = growth percent below 10; inactive = the rest.

For the compound `COc1ccc(C2=NN(C(N)=S)C(c3ccc4c(c3)OCO4)C2)cc1` (configuration not stated), the growth was 26.7% with NCI-H23 lung; 58.2% in the experiment with NCI-H226 lung; 25.6% in the experiment with NCI-H322M lung; 46.7% with HOP-62 NSCLC; 42.6% in the experiment with NCI-H460 lung; 54% in the experiment on HOP-92 NSCLC. Moreover, the growth in the experiment with A549/ATCC NSCLC is 58.6%; in the experiment with 786-0 renal, 30.6%; in the experiment on COLO 205 colon, 56.5%.

Regarding `O=C1C(=O)/C(=C/c2ccccc2)CCCCCC/C1=C/c1ccccc1`, the growth in the experiment on NCI-H23 lung is 42.3%; in the experiment with NCI-H226 lung it was 101%; in the experiment on NCI-H322M lung, 94.5%; in the experiment on HOP-62 NSCLC, 10.3%; in the experiment with NCI-H460 lung it was 90.4%; in the experiment on HOP-92 NSCLC, 90.3%. Moreover, the results for the growth in the experiment on A549/ATCC NSCLC, with 786-0 renal and in the experiment on COLO 205 colon were 86.1%, 86.6% and 99.6%, respectively.

On to `O=C(CN1CCN(c2ccc(Cl)cc2)CC1)N1CCN(c2nnc(-c3ccccc3)c(-c3ccccc3)n2)CC1`, for which the growth in the experiment with NCI-H23 lung was 34.9%; in the experiment on NCI-H226 lung, 43.7%; in the experiment on NCI-H322M lung it was 80.7%; in the experiment on HOP-62 NSCLC, 58.1%; in the experiment with NCI-H460 lung, 30.7%; in the experiment with HOP-92 NSCLC it was 39.1%. Further, the growth in the experiment with A549/ATCC NSCLC is -6.5% (active); in the experiment on 786-0 renal, 35.9%; in the experiment on COLO 205 colon it was 33%.

Turning to `c1ccc(Nc2ccc(Nc3nc(-c4ccccc4)nc4ccccc34)cc2)cc1`, the growth in the experiment on NCI-H23 lung was 86.9%; in the experiment on NCI-H226 lung it was 81.2%; in the experiment with NCI-H322M lung it was 90.5%; with HOP-62 NSCLC, 79.8%; with NCI-H460 lung, 83.4%; in the experiment on HOP-92 NSCLC, 134%. Further, the results for the growth with A549/ATCC NSCLC, in the experiment on 786-0 renal and with COLO 205 colon were 63.2%, 65.7% and 78.5%, respectively.

As for `COc1ccc(OC)c(CCn2cncc2-c2c[nH]c3cc(Br)ccc23)c1`, the growth was 30.1% with NCI-H23 lung; 41.5% in the experiment with NCI-H226 lung; 87.1% with NCI-H322M lung; 38% with HOP-62 NSCLC; 36.7% in the experiment on NCI-H460 lung; 20.6% with HOP-92 NSCLC. Further, the figures for the growth in the experiment with A549/ATCC NSCLC, in the experiment with 786-0 renal and in the experiment on COLO 205 colon were 31.2%, 59.5% and 7.59% (active), respectively.

Turning to `Cc1cc(=O)[nH]c(/C(=N/Nc2ccccc2)C(=O)c2ccc(Cl)cc2)n1`, the growth is 105% in the experiment with NCI-H23 lung; 109% with NCI-H226 lung; 107% in the experiment with NCI-H322M lung; 104% in the experiment on HOP-62 NSCLC; 109% with NCI-H460 lung; 88.7% in the experiment with HOP-92 NSCLC. Also, the growth is 92.5% with A549/ATCC NSCLC, 82.2% with 786-0 renal and 106% in the experiment with COLO 205 colon.

On to `c1ccc2c(-c3nc4ccccc4[nH]3)cccc2c1`, for which the growth was 44.2% with NCI-H23 lung; 79% in the experiment with NCI-H226 lung; 64.5% in the experiment on NCI-H322M lung; 43% with HOP-62 NSCLC; 15.5% in the experiment with NCI-H460 lung; 53.3% in the experiment on HOP-92 NSCLC. Besides, the figures for the growth in the experiment on A549/ATCC NSCLC, in the experiment with 786-0 renal and in the experiment on COLO 205 colon were 38.6%, 55.5% and 24.6%, respectively.

In the case of `COC(=O)c1cc2oc(/C=N\NC(=O)c3cc4oc(C)c(C)c4[nH]3)cc2[nH]1`, the growth in the experiment on NCI-H23 lung was 104%; in the experiment on NCI-H226 lung, 117%; with NCI-H322M lung, 106%; in the experiment on HOP-62 NSCLC, 110%; in the experiment with NCI-H460 lung, 111%; in the experiment with HOP-92 NSCLC, -34.1% (active). Also, the growth in the experiment with A549/ATCC NSCLC is 112%; with 786-0 renal, 107%; with COLO 205 colon it was 94%.

As for `O=C(Oc1ccccc1)C(Br)C(Br)c1ccccc1` (configuration not stated), the growth in the experiment with NCI-H23 lung was 112%; in the experiment with NCI-H226 lung it was 107%; in the experiment on NCI-H322M lung, 179%; with HOP-62 NSCLC, 107%; in the experiment with NCI-H460 lung it was 109%; in the experiment on HOP-92 NSCLC, 81.6%. In addition, the growth in the experiment on A549/ATCC NSCLC was 91.9%; in the experiment with 786-0 renal, 98.3%; in the experiment on COLO 205 colon, 49.4%.

With `CC[C@@H](C)/C=C(C)/C=C/C(O)=C1\C(=O)N[C@@H](Cc2ccc(OC(=O)[C@@](OC)(c3ccccc3)C(F)(F)F)cc2)C1=O`, the growth in the experiment with NCI-H23 lung is 99.2%; in the experiment with NCI-H226 lung, 104%; in the experiment with NCI-H322M lung, 91%; in the experiment with HOP-62 NSCLC, 110%; with NCI-H460 lung it was 79.8%; in the experiment on HOP-92 NSCLC it was 41.5%. Besides, the growth is 97.2% in the experiment on A549/ATCC NSCLC, 90.8% in the experiment with 786-0 renal and 118% in the experiment with COLO 205 colon.

For `O=C(N/N=C/c1cccc(O)c1O)c1ccccc1`, the growth with NCI-H23 lung is 28.2%; in the experiment on NCI-H226 lung it was 17.3%; in the experiment with NCI-H322M lung, 13.9%; in the experiment with HOP-62 NSCLC, 25.9%; with NCI-H460 lung, 3.29% (active); with HOP-92 NSCLC, -4.33% (active). The growth in the experiment with A549/ATCC NSCLC is 6.43% (active); with 786-0 renal it was 22%; in the experiment with COLO 205 colon, 5.29% (active).

On to `O=Cc1ncc(-c2ccc(C(F)(F)F)cc2)c(NC2CCCCCC2)n1`, for which the growth in the experiment on NCI-H23 lung was -73.1% [100 µM] (active); in the experiment on NCI-H226 lung, 28.2% [100 µM]; in the experiment with NCI-H322M lung, -5.95% [100 µM] (active); in the experiment on HOP-62 NSCLC, -94.9% [100 µM] (active); with NCI-H460 lung, -51.3% [100 µM] (active); in the experiment with HOP-92 NSCLC, -95.4% [100 µM] (active). In addition, the figures for the growth in the experiment with A549/ATCC NSCLC, with 786-0 renal and in the experiment with COLO 205 colon were -79.2% [100 µM] (active), -82.1% [100 µM] (active) and -60.5% [100 µM] (active), respectively.

Turning to `COc1ccc(/C=C2\CCc3ccccc3C2=O)cc1`, the growth in the experiment on NCI-H23 lung was 90.3%; in the experiment with NCI-H226 lung, 103%; in the experiment on NCI-H322M lung, 98.1%; in the experiment with HOP-62 NSCLC, 85.8%; in the experiment on NCI-H460 lung, 102%; in the experiment on HOP-92 NSCLC, 84.2%. The growth was 77.4% in the experiment on A549/ATCC NSCLC, 91.5% in the experiment on 786-0 renal and 106% in the experiment on COLO 205 colon.

These data come from PubChem BioAssay (NCI).
